First the molecules themselves.
B1: ENSMUSG00000058297.13|Spock2 (ssRNA)
RNA: GGGAGUUCUACAGUCCGACGAUCGCUUCGAUAUCCGCAUGCUAGGCAGAUGAUGGAGGCUACAUCUGGUAGAUAGCCCUCGACGGCCUCGGCAGGCCAGGGUGCCGACGGCCAGAAAGACAGGCCAGAAGAGACCUGGACAACAGCAGGCAACUUAGCAAAUGGAUCCGGAAGUCAGUGCGGAGGACCCUGGCUCCAGUGGGGGAGGACUGGGGAGUGUGGCUUGUGUGUAUGUGUGAUAUGAGAUGUGUGUGUAUGAUGUGAGAUGUGAGUGUGUGAUGUGAGAUGUGUGUAUGUGAGAUGUCUCUUGCGGUCGCACUAGUGUGGAAUUCUCGGGUGUCAAGG
B2: ENSMUSG00000058297.4|Spock2|227:231;235:248 (ssRNA)
RNA: GGGAGUUCUACAGUCCGACGAUCGCUUCGAUAUCCGCAUGCUAGGAGACAGAAGAGGCAGGGGAGGAGGCCGAGGAGGAGGAGGGUGAGGCGGGUGAGGCAGAUGAUGGAGGCUACAUCUGGUAGAUAGCCCUCGACGGCCUCGGCAGGCCAGGGUGCCGACGGCCAGAAAGACAGGCCAGAAGAGACCUGGACAACAGCAGGCAACUUAGCAAAUGGAUCCGGAAGUCAGUGCGGAGGACCCUGGCUCCAGUGGGGGAGGACUGGGGACACACGCUACACACAUACACACAUAUGAGAUGUGCUCUUGCGGUCGCACUAGUGUGGAAUUCUCGGGUGUCAAGG
B3: ENSMUSG00000058297.12|Spock2|179:183;187:200;209:220;234:240;249:258 (ssRNA)
RNA: GGGAGUUCUACAGUCCGACGAUCGCUUCGAUAUCCGCAUGCUAGGGUGAGGCAGAUGAUGGAGGCUACAUCUGGUAGAUAGCCCUCGACGGCCUCGGCAGGCCAGGGUGCCGACGGCCAGAAAGACAGGCCAGAAGAGACCUGGACAACAGCAGGCAACUUAGCAAAUGGAUCCGGAAGUCAGUGCGGAGGACCCUGGCUCCAGUGGGGGAGGACUGGGGACACACGCUACACACAUACACACAUAUGAGAACACACACAUACAUGUGAGAUGUGACACACACAUGUGAGAACACACAUACUGCUCUUGCGGUCGCACUAGUGUGGAAUUCUCGGGUGUCAAGG
B4: ENSMUSG00000058297.12|Spock2 (ssRNA)
RNA: GGGAGUUCUACAGUCCGACGAUCGCUUCGAUAUCCGCAUGCUAGGGUGAGGCAGAUGAUGGAGGCUACAUCUGGUAGAUAGCCCUCGACGGCCUCGGCAGGCCAGGGUGCCGACGGCCAGAAAGACAGGCCAGAAGAGACCUGGACAACAGCAGGCAACUUAGCAAAUGGAUCCGGAAGUCAGUGCGGAGGACCCUGGCUCCAGUGGGGGAGGACUGGGGAGUGUGGCUUGUGUGUAUGUGUGAUAUGAGAUGUGUGUGUAUGAUGUGAGAUGUGAGUGUGUGAUGUGAGAUGUGUGUAUGUGCUCUUGCGGUCGCACUAGUGUGGAAUUCUCGGGUGUCAAGG
B5: ENSMUSG00000058297.10|Spock2|191:195;199:212;221:232;246:252 (ssRNA)
RNA: GGGAGUUCUACAGUCCGACGAUCGCUUCGAUAUCCGCAUGCUAGGAGGGUGAGGCGGGUGAGGCAGAUGAUGGAGGCUACAUCUGGUAGAUAGCCCUCGACGGCCUCGGCAGGCCAGGGUGCCGACGGCCAGAAAGACAGGCCAGAAGAGACCUGGACAACAGCAGGCAACUUAGCAAAUGGAUCCGGAAGUCAGUGCGGAGGACCCUGGCUCCAGUGGGGGAGGACUGGGGACACACGCUACACACAUACACACAUAUGAGAACACACACAUACAUGUGAGAUGUGACACACACAUGUGAGACUCUUGCGGUCGCACUAGUGUGGAAUUCUCGGGUGUCAAGG
B6: ENSMUSG00000058297.17|Spock2|149:153;157:170;179:190;204:210;219:228;234:259 (ssRNA)
RNA: GGGAGUUCUACAGUCCGACGAUCGCUUCGAUAUCCGCAUGCUAGUAGAUAGCCCUCGACGGCCUCGGCAGGCCAGGGUGCCGACGGCCAGAAAGACAGGCCAGAAGAGACCUGGACAACAGCAGGCAACUUAGCAAAUGGAUCCGGAAGUCAGUGCGGAGGACCCUGGCUCCAGUGGGGGAGGACUGGGGACACACGCUACACACAUACACACAUAUGAGAACACACACAUACAUGUGAGAUGUGACACACACAUGUGAGAACACACAUACUGAGAACACACACACACACACACACACACACACUCUUGCGGUCGCACUAGUGUGGAAUUCUCGGGUGUCAAGG
B7: ENSMUSG00000058297.17|Spock2 (ssRNA)
RNA: GGGAGUUCUACAGUCCGACGAUCGCUUCGAUAUCCGCAUGCUAGUAGAUAGCCCUCGACGGCCUCGGCAGGCCAGGGUGCCGACGGCCAGAAAGACAGGCCAGAAGAGACCUGGACAACAGCAGGCAACUUAGCAAAUGGAUCCGGAAGUCAGUGCGGAGGACCCUGGCUCCAGUGGGGGAGGACUGGGGAGUGUGGCUUGUGUGUAUGUGUGAUAUGAGAUGUGUGUGUAUGAUGUGAGAUGUGAGUGUGUGAUGUGAGAUGUGUGUAUGUGAGAUGUGUGUGUGUGUGUGUGUGUGUGUGACUCUUGCGGUCGCACUAGUGUGGAAUUCUCGGGUGUCAAGG
B8: ENSMUSG00000058297.13|Spock2|173:177;181:194;203:214;228:234;243:252 (ssRNA)
RNA: GGGAGUUCUACAGUCCGACGAUCGCUUCGAUAUCCGCAUGCUAGGCAGAUGAUGGAGGCUACAUCUGGUAGAUAGCCCUCGACGGCCUCGGCAGGCCAGGGUGCCGACGGCCAGAAAGACAGGCCAGAAGAGACCUGGACAACAGCAGGCAACUUAGCAAAUGGAUCCGGAAGUCAGUGCGGAGGACCCUGGCUCCAGUGGGGGAGGACUGGGGACACACGCUACACACAUACACACAUAUGAGAACACACACAUACAUGUGAGAUGUGACACACACAUGUGAGAACACACAUACUGAGAUGUCUCUUGCGGUCGCACUAGUGUGGAAUUCUCGGGUGUCAAGG

The full ranking holds about 9,900 sequences; the median of “r (bound/input frequency ratio)” is about 0.7, and the highest 2% start at about 6.5. The list comes from a sample in which the highest values are over-represented; it also holds similar and randomly drawn sequences.

TDP-43, sequence (Q13148 whole entry): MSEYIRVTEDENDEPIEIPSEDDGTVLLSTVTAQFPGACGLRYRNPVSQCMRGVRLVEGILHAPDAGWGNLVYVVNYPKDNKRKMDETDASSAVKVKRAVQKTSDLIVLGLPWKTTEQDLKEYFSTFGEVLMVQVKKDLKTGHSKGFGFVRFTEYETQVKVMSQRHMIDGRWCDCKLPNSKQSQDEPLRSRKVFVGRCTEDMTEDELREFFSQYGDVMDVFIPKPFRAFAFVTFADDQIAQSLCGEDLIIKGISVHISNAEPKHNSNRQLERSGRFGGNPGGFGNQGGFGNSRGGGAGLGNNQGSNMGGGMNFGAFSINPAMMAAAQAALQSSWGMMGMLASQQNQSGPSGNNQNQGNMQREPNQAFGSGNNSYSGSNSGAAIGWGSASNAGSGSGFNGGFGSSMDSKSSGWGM

This assay concerns the target TDP-43 (Homo sapiens, UniProt Q13148 1-414). The experiment in a line: RNA Bind-n-Seq with designed 260-mer pool; 25 mM Tris-HCl, 150 mM KCl, 3 mM MgCl2, BSA (printed 500 mg/mL), 20 units/mL SUPERase IN; pH not stated; 500 nM RNA pool, 1 h, 4 C; TDP-43 5, 50, 500 nM; high values mean tight binding. The settings on record: protein: recombinant; tags: SBP (GST cleaved off with PreScission; pGEX-GST-SBP). In short, it runs like this:
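The incubation lasted 1 h at 4 °C and used 500 nM of an in vitro-transcribed 260-nt 3′ UTR oligo pool with recombinant SBP-tagged TDP-43 at 5, 50 or 500 nM immobilized on streptavidin beads. It took place in 25 mM Tris-HCl, 150 mM KCl, 3 mM MgCl2, BSA and SUPERase IN. Bound RNA was washed, eluted with biotin, converted to cDNA, PCR-amplified and sequenced to give R, each oligo's normalized abundance in the bound sample divided by that in input. Two independent protein batches provided the duplicates.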
In the case of B1, the binding signal was 7.72 R (bound/input frequency ratio). For B2, the binding signal was 2.44 R (bound/input frequency ratio).

Regarding B3, the binding signal was 2.28 R (bound/input frequency ratio). The result for B4 reads 8.09 R (bound/input frequency ratio). Take B5: the binding signal is 2.04 R (bound/input frequency ratio). The result for B6 reads 2.9 R (bound/input frequency ratio); that for B7, 8.62 R (bound/input frequency ratio); that for B8, 2.37 R (bound/input frequency ratio).

These data come from publication PMC12864922, “TDP-43 directly inhibits mRNA accumulation in neurites through modulation of mRNA stability”.
